Records with an inconclusive call do not appear. Calls of active or inactive are those of the source. Unless noted, calls follow the shape of the dose curve; as a rule, active = well fitted curve in the direction sought with a large enough effect in the repeat runs; inconclusive = weak or mixed curves; inactive = no such curve, though single readings can be large; an effect the other way counts as inactive or inconclusive.
Legend:
[1] = qHTS RealTime-Glo MT Cell Viability Assay in HepG2 cells - 32 hour (AID 1224877); also: nearly all actives have a fitted effect of over 55% in size
In short: (§1)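 Viability was tracked continuously by NanoLuc luminescence from prosubstrate reduced by living HepG2 cells, at successive time points over 40 h of compound exposure. Cells with reagent were preincubated 5 h at 37 °C before compound addition.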

[2] = A CellTox Green Cytotoxicity Assay to monitor cytotoxicity in HepG2 cells - 24 hour (AID 1224878); also: nearly all actives have a fitted effect of over 45% in size
In short: (§2)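 Continuous culture of HepG2 cells with a membrane-impermeant DNA dye; rising fluorescence marks dead cells. Compound exposure lasted up to 40 h at 37 C, with reads every 8 h from 0 h.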

[3] = A CellTox Green Cytotoxicity Assay to monitor cytotoxicity in HepG2 cells - 40 hour (AID 1224879); also: nearly all actives have a fitted effect of over 40% in size
In short: as §2

[4] = qHTS RealTime-Glo MT Cell Viability Assay in HEK293 cells - 0 hour (AID 1224880); also: top concentration of the series differs between compounds; nearly all actives have a fitted effect of over 45% in size
In short: (§3)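 qHTS format; HEK293 cells with NanoLuc/prosubstrate reagent, 37 C/5% CO2 for 5 h pre-dosing; compounds 23 nL in DMSO; luminescence at each time point reflects viable cells.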

[5] = A CellTox Green Cytotoxicity Assay to monitor cytotoxicity in HEK293 cells - 32 hour (AID 1224881); also: nearly all actives have a fitted effect of over 40% in size
In short: (§4)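 Each value comes from one timepoint of a single continuous run in which HEK293 cells with CellTox Green were exposed to compound for up to 40 h at 37 C, dye fluorescence rising with cell death.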

[6] = A CellTox Green Cytotoxicity Assay to monitor cytotoxicity in HepG2 cells - 0 hour (AID 1224882); also: nearly all actives have a fitted effect of over 35% in size
In short: as §2

[7] = A CellTox Green Cytotoxicity Assay to monitor cytotoxicity in HepG2 cells - 32 hour (AID 1224883); also: nearly all actives have a fitted effect of over 50% in size
In short: as §2

[8] = A CellTox Green Cytotoxicity Assay to monitor cytotoxicity in HEK293 cells - 8 hour (AID 1224884); also: nearly all actives have a fitted effect of over 35% in size
In short: as §4

[9] = qHTS RealTime-Glo MT Cell Viability Assay in HepG2 cells - 16 hour (AID 1224885); also: nearly all actives have a fitted effect of over 50% in size
In short: as §1

[10] = qHTS RealTime-Glo MT Cell Viability Assay in HEK293 cells - 24 hour (AID 1224886); also: top concentration of the series differs between compounds; nearly all actives have a fitted effect of over 50% in size
In short: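 Viability tracked continuously by luminescence as live cells reduce a prosubstrate for NanoLuc; HEK293 cells preincubated 5 h, compound-treated at 37 C, and read at 0, 8, 16, 24, 32 and 40 h.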

[11] = qHTS RealTime-Glo MT Cell Viability Assay in HEK293 cells - 8 hour (AID 1224887); also: top concentration of the series differs between compounds; nearly all actives have a fitted effect of over 50% in size
In short: as §3

[12] = A CellTox Green Cytotoxicity Assay to monitor cytotoxicity in HEK293 cells - 16 hour (AID 1224888); also: nearly all actives have a fitted effect of over 35% in size
In short: as §4

[13] = qHTS RealTime-Glo MT Cell Viability Assay in HepG2 cells - 0 hour (AID 1224889); also: nearly all actives have a fitted effect of over 50% in size
In short: as §1

[14] = A CellTox Green Cytotoxicity Assay to monitor cytotoxicity in HepG2 cells - 8 hour (AID 1224890); also: nearly all actives have a fitted effect of over 45% in size
In short: as §2

[15] = qHTS assay to identify small molecule antagonists of the estrogen receptor alpha (ER-alpha) signaling pathway using the BG1 cell line in the presence of 0.1 nM 17-beta-estradiol - cell viability counter screen (AID 1259241); also: nearly all actives have a fitted effect of over 40% in size
In short: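 VM7Luc4E2 cells (endogenous ER-alpha, 4×ERE-luciferase), hormone-starved 5 days in charcoal-stripped FBS, were treated with compounds plus 0.1 nM 17beta-estradiol for 22 hr at 37C; viability read in same wells as CellTiter-Fluor live-cell protease fluorescence.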

[16] = qHTS assay to identify small molecule antagonists of the androgen receptor (AR) signaling pathway using the MDA cell line in the presence of 0.5 nM R1881 - cell viability counter screen (AID 1259242); also: nearly all actives have a fitted effect of over 45% in size
In short: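 Fluorescence from CellTiter-Fluor, which reports protease activity of live cells, was read 30 min after reagent addition to MDA-kb2 cells that had been incubated 16 hr with compound and 0.5 nM R1881.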

[17] = qHTS assay to identify small molecule phospholipidosis (PLD) inducers (AID 1259344; active = well fitted curve in the direction sought with a large enough effect; an effect the other way counts as inactive or inconclusive)
In short: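 HepG2 cells grown on collagen I take up LipidTOX Red while exposed to compound for 24 h; after fixation they are imaged at 20x and pit metrics are extracted.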

[18] = qHTS assay to identify small molecule HDAC inhibitors (AID 1259364)
In short: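 Endogenous HDAC class I/II activity was measured in wild-type HCT-116 cells by HDAC-Glo luminescence after 2 h compound treatment.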

[19] = qHTS assay to identify small molecule HDAC inhibitors - cell viability counter screen (AID 1259365)
In short: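 Wild-type HCT-116 cells were seeded at 1,500 per well, incubated overnight at 37 C, then exposed to compounds in DMSO for 2hr. Viability was read by CellTiter-Glo luminescence after 30min at room temperature.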

[20] = biological target: Estrogen receptor (Homo sapiens) (UniProt P03372); assay: qHTS assay to identify small molecule antagonists of the estrogen receptor alpha (ER-alpha) signaling pathway using the BG1 cell line in the presence of 0.1 nM 17-beta-estradiol (AID 1259244); also: nearly all actives have a fitted effect of over 50% in size
In short: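 Quantitative high-throughput screen in VM7Luc4E2 cells: compound plus 0.1 nM E2 (final), 22 h, 37C, 5% CO2; ONE-Glo added, 30 min room temperature, luminescence measured.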
% is scaled to controls: 0 for no effect and ±100 for the full control effect.

Sequence of Estrogen receptor (Homo sapiens) (P03372 whole entry, looked up): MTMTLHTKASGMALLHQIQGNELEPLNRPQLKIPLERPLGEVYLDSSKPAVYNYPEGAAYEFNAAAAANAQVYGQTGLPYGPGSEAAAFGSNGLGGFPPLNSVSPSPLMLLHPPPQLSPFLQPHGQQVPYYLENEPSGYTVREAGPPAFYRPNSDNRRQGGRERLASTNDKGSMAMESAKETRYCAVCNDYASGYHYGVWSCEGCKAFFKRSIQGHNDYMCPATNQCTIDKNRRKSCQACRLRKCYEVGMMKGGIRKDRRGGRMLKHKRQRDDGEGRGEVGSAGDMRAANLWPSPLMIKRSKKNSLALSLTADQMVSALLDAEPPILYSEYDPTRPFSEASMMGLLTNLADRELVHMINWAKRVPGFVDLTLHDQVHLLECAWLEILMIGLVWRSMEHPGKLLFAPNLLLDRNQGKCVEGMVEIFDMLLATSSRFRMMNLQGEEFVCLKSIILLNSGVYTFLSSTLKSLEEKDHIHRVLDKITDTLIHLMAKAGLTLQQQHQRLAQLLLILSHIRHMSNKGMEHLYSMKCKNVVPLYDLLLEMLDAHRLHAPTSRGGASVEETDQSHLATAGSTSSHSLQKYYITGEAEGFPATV

CCC1Nc2cc(Cl)c(S(N)(=O)=O)cc2S(=O)(=O)N1 (stereo unspecified)
inactive: outcome [1] | Potency [2] | Potency [3] | outcome [4] | Potency [5] | Potency [6] | Potency [7] | Potency [8] | outcome [9] | Potency [10] | Potency [11] | Potency [12] | Potency [13] | Potency [14] | Potency [15] | Potency [16] | outcome [17] | Potency [18] | outcome [19]

CNC(=O)NC
inactive: outcome [1] | Potency [2] | Potency [3] | outcome [4] | Potency [5] | Potency [6] | Potency [7] | Potency [8] | outcome [9] | Potency [10] | Potency [11] | Potency [12] | Potency [13] | Potency [14] | Potency [15] | Potency [16] | Potency [20] | outcome [19]

CCCCCCCCOC(C)=O
inactive: outcome [1] | Potency [2] | Potency [3] | outcome [4] | Potency [5] | Potency [6] | Potency [7] | Potency [8] | outcome [9] | Potency [10] | Potency [11] | Potency [12] | Potency [13] | Potency [14] | Potency [15] | Potency [16] | Potency [20] | Potency [18] | outcome [19]

CC(=O)c1ccc2c(c1)CCCC2
inactive: outcome [1] | Potency [2] | Potency [3] | outcome [4] | Potency [5] | Potency [6] | Potency [7] | Potency [8] | outcome [9] | Potency [10] | Potency [11] | Potency [12] | Potency [13] | Potency [14] | Potency [15] | Potency [16] | Potency [20] | Potency [18] | outcome [19]

Cc1ccccc1N1CCN(CCc2nnc3n2CCCC3)CC1
inactive: outcome [1] | Potency [2] | Potency [3] | outcome [4] | Potency [5] | Potency [6] | Potency [7] | Potency [8] | outcome [9] | Potency [10] | Potency [11] | Potency [12] | Potency [13] | Potency [14] | Potency [15] | Potency [16] | outcome [17] | Potency [18] | outcome [19]

O=C(Oc1ccccc1C(=O)O)c1ccccc1O
inactive: outcome [1] | Potency [2] | Potency [3] | outcome [4] | Potency [5] | Potency [6] | Potency [7] | Potency [8] | outcome [9] | Potency [10] | Potency [11] | Potency [12] | Potency [13] | Potency [14] | Potency [15] | Potency [16] | Potency [20] | outcome [17] | Potency [18] | outcome [19]

CC(C)COC(=O)CCCCC(=O)OCC(C)C
inactive: outcome [1] | Potency [2] | Potency [3] | outcome [4] | Potency [5] | Potency [6] | Potency [7] | Potency [8] | outcome [9] | Potency [10] | Potency [11] | Potency [12] | Potency [13] | Potency [14] | Potency [15] | Potency [16] | Potency [18] | outcome [19]

CO[Si](CCCS)(OC)OC
inactive: outcome [1] | Potency [2] | Potency [3] | outcome [4] | Potency [5] | Potency [6] | Potency [7] | Potency [8] | outcome [9] | Potency [10] | Potency [11] | Potency [12] | Potency [13] | Potency [14] | Potency [15] | Potency [16] | Potency [20] | outcome [19]

O=C(Nc1cccc(C2=NCCN2)c1)Nc1cccc(C2=NCCN2)c1
inactive: activity change, negative = cytotoxic [1] 2.71% [at 15.8 µM] | cytotoxicity [2] -8.34% [at 15.8 µM] | cytotoxicity increase [3] -7.03% [at 15.8 µM] | activity change, negative = cytotoxicity [4] -5.15% [at 15.8 µM] | cytotoxicity increase [5] -2.02% [at 15.8 µM] | cytotoxicity [6] -0.131% [at 15.8 µM] | cytotoxicity increase [7] -8.68% [at 15.8 µM] | cytotoxicity increase [8] -6.06% [at 15.8 µM] | activity change, negative = cytotoxic [9] 0.713% [at 15.8 µM] | activity change, negative = cytotoxicity [10] -1.62% [at 15.8 µM] | activity change, negative = cytotoxicity [11] -0.375% [at 15.8 µM] | activity change [12] -6.11% [at 15.8 µM, stronger effect = higher value] | activity change, negative = cytotoxicity [13] -1.91% [at 15.8 µM] | cytotoxicity increase [14] -10.2% [at 15.8 µM] | activity change, negative = cytotoxicity [15] -3.18% [at 19 µM] | viability change, negative = cytotoxic [16] -0.888% [at 19 µM] | activity change, negative = inhibition [20] -4.15% [at 19 µM] | outcome [17] | activity change, negative = inhibition [18] 3.65% [at 19 µM] | activity change, negative = cytotoxicity [19] 1.17% [at 19 µM]

O=C1CC[C@H](C(=O)N2CCCCC2)N1
inactive: outcome [1] | Potency [2] | Potency [3] | outcome [4] | Potency [5] | Potency [6] | Potency [7] | Potency [8] | outcome [9] | Potency [10] | Potency [11] | Potency [12] | Potency [13] | Potency [14] | Potency [15] | Potency [16] | Potency [20] | outcome [17] | Potency [18] | outcome [19]

O=CN1CCOCC1
inactive: outcome [1] | Potency [2] | Potency [3] | outcome [4] | Potency [5] | Potency [6] | Potency [7] | Potency [8] | outcome [9] | Potency [10] | Potency [11] | Potency [12] | Potency [13] | Potency [14] | Potency [15] | Potency [16] | Potency [20] | Potency [18] | outcome [19]

C[N+](C)(C)CC(O)CCl (stereo unspecified)
inactive: outcome [1] | Potency [2] | Potency [3] | outcome [4] | Potency [5] | Potency [6] | Potency [7] | Potency [8] | outcome [9] | Potency [10] | Potency [11] | Potency [12] | Potency [13] | Potency [14] | Potency [15] | Potency [16] | Potency [20] | Potency [18] | outcome [19]

CC(C)CCC(=O)CCC(C)C
inactive: outcome [1] | Potency [2] | Potency [3] | outcome [4] | Potency [5] | Potency [6] | Potency [7] | Potency [8] | outcome [9] | Potency [10] | Potency [11] | Potency [12] | Potency [13] | Potency [14] | Potency [15] | Potency [16] | Potency [20] | outcome [19]

C[C@H](CCC(=O)O)[C@H]1CC[C@H]2[C@@H]3[C@H](O)C[C@@H]4C[C@H](O)CC[C@]4(C)[C@H]3C[C@H](O)[C@]12C
inactive: outcome [1] | Potency [2] | Potency [3] | outcome [4] | Potency [5] | Potency [6] | Potency [7] | Potency [8] | outcome [9] | Potency [10] | Potency [11] | Potency [12] | Potency [13] | Potency [14] | Potency [15] | Potency [16] | Potency [20] | outcome [17] | Potency [18] | outcome [19]
